Measured values reported in PubChem BioAssay (NCATS).
Values joined by “and” are separate entries in the source; they are usually repeats but may differ in a detail not shown here. Identical values can stand only once. Results filed as inconclusive are left out. Active and inactive are the calls of the source. Calls follow the shape of the dose curve; as a rule, active = well fitted cell-killing curve with a large enough effect; inconclusive = small, poorly fitted or top-dose-only effect, or effect the other way; inactive = no such curve, though single readings can be large or run the other way.

Columns and labels:
[1] = Quantitative High-Throughput drug screen in 47 multiple myeloma cell lines against the NCATS MIPE library collection: OCIMY7_PLB cell viability assay (AID 1918987); also: nearly all actives have a fitted effect of over 65% in size
Method in brief: (§1)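 ATP-based CellTiter-Glo luminescence after 48 h drug exposure (37 °C, 5% CO2) of 500 myeloma cells per well. DMSO-only wells set 100% viability, media-only wells 0%; MIPE 4.0 library added by pin tool.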

[2] = Quantitative High-Throughput drug screen in 47 multiple myeloma cell lines against the NCATS MIPE library collection: OCIMY5_PLB cell viability assay (AID 1918988); also: nearly all actives have a fitted effect of over 65% in size
Method in brief: as §1

[3] = Quantitative High-Throughput drug screen in 47 multiple myeloma cell lines against the NCATS MIPE library collection: OPM1_PLB cell viability assay (AID 1918989); also: nearly all actives have a fitted effect of over 40% in size
Method in brief: as §1

[4] = Quantitative High-Throughput drug screen in 47 multiple myeloma cell lines against the NCATS MIPE library collection: SKMM1_PLB cell viability assay (AID 1919863); conditions: SKMM1 myeloma viability, CellTiter-Glo ATP, 48 h; viability: hits give low values; also: nearly all actives have a fitted effect of over 35% in size
Method in brief: as §1

[5] = Quantitative High-Throughput drug screen in 47 multiple myeloma cell lines against the NCATS MIPE library collection: U266_ATCC cell viability assay (AID 1919864); also: nearly all actives have a fitted effect of over 35% in size
Method in brief: as §1

[6] = Quantitative High-Throughput drug screen in 47 multiple myeloma cell lines against the NCATS MIPE library collection: XG6_PLB cell viability assay (AID 1919865); also: nearly all actives have a fitted effect of over 40% in size
Method in brief: as §1

[7] = Quantitative High-Throughput drug screen in 47 multiple myeloma cell lines against the NCATS MIPE library collection: XG1_PLB cell viability assay (AID 1919866); also: nearly all actives have a fitted effect of over 35% in size
Method in brief: as §1

[8] = Quantitative High-Throughput drug screen in 47 multiple myeloma cell lines against the NCATS MIPE library collection: VP6_DJ cell viability assay (AID 1919867); also: nearly all actives have a fitted effect of over 40% in size
Method in brief: as §1

[9] = Quantitative High-Throughput drug screen in 47 multiple myeloma cell lines against the NCATS MIPE library collection: UTMC2_PLB cell viability assay (AID 1919868); conditions: CellTiter-Glo ATP luminescence, 48 h; viability (% of DMSO control): at 45.8 µM (top of the series); also: nearly all actives have a fitted effect of over 55% in size
Method in brief: as §1

[10] = Quantitative High-Throughput drug screen in 47 multiple myeloma cell lines against the NCATS MIPE library collection: PE2_PLB cell viability assay (AID 1919869); also: nearly all actives have a fitted effect of over 35% in size
Method in brief: as §1
Potency is read from the fitted curve at half-maximal effect.

CO[C@@H]1[C@H](N(C)C(=O)c2ccccc2)C[C@H]2O[C@]1(C)n1c3ccccc3c3c4c(c5c6ccccc6n2c5c31)C(=O)NC4
active: Potency [1] 0.235 µM | Potency [2] 1.48 µM | Potency [3] 1.18 µM | Potency [4] 8.33 µM | Potency [5] 3.72 µM | Potency [6] 372 nM | Potency [7] 0.935 µM | Potency [8] 0.418 µM | Potency [9] 0.935 µM | Potency [10] 0.59 µM

CC(C=CC1=C(C)CCCC1(C)C)=CC=CC(C)=CC(=O)O
active: Potency [1] 2.64 µM | Potency [2] 14.8 µM | Potency [3] 8.33 µM | Potency [5] 2.09 µM | Potency [6] 935 nM and 5.26 µM | Potency [7] 1.87 µM and 16.6 µM | Potency [10] 16.6 µM

CS(=O)(=O)c1cccc(CNc2nc(Nc3ccc4c(c3)CCC(=O)N4)ncc2C(F)(F)F)c1
active: Potency [1] 14.8 µM | Potency [2] 18.7 µM | Potency [3] 18.7 µM | Potency [4] 20.9 µM | Potency [5] 18.7 µM | Potency [6] 8330 nM | Potency [7] 11.8 µM | Potency [8] 5.26 µM | Potency [9] 11.8 µM | Potency [10] 18.7 µM

COc1cc(F)c(F)c(Nc2ccc(I)cc2F)c1NS(=O)(=O)C1(C[C@H](O)CO)CC1
active: Potency [1] 16.6 µM | Potency [3] 11.8 µM | Potency [5] 16.6 µM

Clc1ccc(Nc2nnc(Cc3ccncc3)c3ccccc23)cc1
active: Potency [1] 3.32 µM | Potency [2] 6.62 µM | Potency [6] 2090 nM | Potency [8] 23.5 µM

CC1(C)SCCN(S(=O)(=O)c2ccc(OCC#CCO)cc2)[C@@H]1C(=O)NO
active: Potency [1] 5.26 µM | Potency [2] 5.26 µM
inactive: Potency [3] | Potency [7] | Potency [10]

COc1ccc2nc(S(=O)Cc3ncc(C)c(OC)c3C)[nH]c2c1 (stereo not given)
active: Potency [1] 16.6 µM | Potency [8] 16.6 µM | viability (% of DMSO control) [9] 120%
inactive: Potency [2] | Potency [10]

O=C(O)[C@@H](c1ccc(OCc2ccc3ccccc3n2)cc1)C1CCCC1
inactive: Potency [3] | viability [4] 106% | Potency [5] | Potency [10]
active: Potency [1] 5.9 µM | Potency [7] 5.26 µM | Potency [8] 5.9 µM

CCOc1cc(N2CCC(O)CC2)ccc1Nc1ncc2c(n1)N(C)c1ccccc1C(=O)N2C
active: Potency [1] 6.62 µM | Potency [2] 14.8 µM | Potency [3] 2.96 µM | Potency [7] 5.9 µM | Potency [8] 2.09 µM | Potency [10] 3.72 µM

CS(=O)(=O)c1ccc(C(=O)Nc2ccc(Cl)c(-c3ccccn3)c2)c(Cl)c1
inactive: viability [4] 129%
active: Potency [1] 14.8 µM | Potency [3] 18.7 µM | Potency [7] 1.66 µM

NNCCc1ccccc1
inactive: Potency [1] | Potency [3] | Potency [6] | Potency [10]
active: Potency [5] 8.33 µM

CC(C)(Sc1ccc(CCN(CCCCC2CCCCC2)C(=O)NC2CCCCC2)cc1)C(=O)O
inactive: Potency [3] | Potency [6] | Potency [7] | Potency [8]
active: Potency [1] 14.8 µM | Potency [4] 14.8 µM | Potency [5] 16.6 µM

Cc1csc(NC(=O)c2sc3nc4c(c(C(F)(F)F)c3c2N)CCC4)n1
inactive: Potency [6] | Potency [9] | Potency [10]
active: Potency [1] 2.35 µM | Potency [2] 20.9 µM | Potency [5] 7.43 µM | Potency [7] 2.35 µM

Cn1cnc2c(F)c(Nc3ccc(Br)cc3Cl)c(C(=O)NOCCO)cc21
inactive: Potency [9]
active: Potency [1] 0.0469 µM | Potency [2] 9.35 µM | Potency [4] 1.18 µM | Potency [5] 5.26 µM | Potency [6] 418 nM | Potency [7] 0.0935 µM | Potency [8] 0.296 µM | Potency [10] 0.235 µM

Fc1ccc(Cl)cc1-c1nc(Nc2ccncc2)c2nccnc2n1
active: Potency [3] 14.8 µM | Potency [6] 3320 nM | Potency [10] 7.43 µM
inactive: Potency [1] | viability [4] 120% | Potency [5] | Potency [7]

OCCC#Cc1nc(-c2ccc(F)cc2)c(-c2ccncc2)n1CCCc1ccccc1
active: Potency [1] 5.26 µM | Potency [3] 18.7 µM | Potency [7] 18.7 µM | Potency [10] 20.9 µM
inactive: Potency [5]

COc1c(Cl)cc2c([nH]c3cnccc32)c1NC(=O)c1cccnc1C
active: Potency [1] 2.09 µM | Potency [2] 9.35 µM | Potency [3] 2.96 µM | Potency [6] 166 nM | Potency [7] 0.372 µM | Potency [10] 3.32 µM

Cn1cnc([N+](=O)[O-])c1Sc1ncnc2nc[nH]c12
active: Potency [1] 11.8 µM | Potency [3] 4.69 µM | Potency [5] 10.5 µM | Potency [7] 5.26 µM | Potency [8] 16.6 µM | Potency [9] 5.26 µM | Potency [10] 14.8 µM

C#Cc1cccc(Nc2ncnc3cc(OCCOC)c(OCCOC)cc23)c1
active: Potency [1] 0.833 µM | Potency [2] 5.9 µM | Potency [5] 13.2 µM | Potency [6] 83.3 nM | Potency [9] 4.18 µM

O=C(Nc1nc2ccccc2n1CCN1CCOCC1)c1cccc([N+](=O)[O-])c1
active: Potency [1] 1.87 µM | Potency [2] 5.9 µM | Potency [5] 14.8 µM | Potency [6] 1320 nM | Potency [7] 4.18 µM | Potency [10] 1.05 µM
